Data on 46 compounds can be found in PubChem BioAssay AID624173 (National Center for Advancing Translational Sciences (NCATS), 2012).

Out of some 410,000 compounds screened, about 490 (0.12%) were called active. Another 1% or so got no clear call; they are omitted. What follows is part of a selection rich in actives, with near analogues and random picks from the rest. Values without a mark were called inactive. The call rests on the fitted dose curve; in most records, active means well fitted inhibition curve with a large enough effect; inconclusive means small, poorly fitted or top-dose-only effect; inactive means flat fitted curve, though single readings scatter.
On the % scale 0 is the no-effect control and ±100 the full control effect; potency means the concentration at half of the fitted maximal effect.

The target in this assay is pyruvate kinase (Trypanosoma brucei) (UniProt Q57TT1). In words: qHTS of Trypanosoma Brucei Inhibitors. Further: nearly all actives have a fitted effect of over 50% in size. The settings on record: TbPYK enzyme, Kinase-Glo Plus ATP luminescence, 45 min; series mostly up to 76.8 µM; activity, negative = inhibition: at the top concentration. The text has this: Members of the Trypanosomatidae family of parasitic protozoans cause a spectrum of diseases throughout the tropical and subtropical world. Sleeping sickness, caused by two subspecies of Trypanosoma brucei, is endemic to areas of sub-Saharan Africa, while Chagas' disease, a manifestation of Trypanosoma cruzi infection, is prevalent throughout Central and South America. In addition, many species of Leishmania are responsible for a range of cutaneous and visceral diseases, causing ulcers, destructive lesions and kalaazar, a lethal infection of the viscera. These diseases cause severe public health and economic burdens on populations that are often already caught in a tragic cycle of poverty, poor nutrition and disease. Collectively, parasites of the trypanosomatid family infect 30 million people worldwide (~500 million live in endemic areas), and account for ~130K deaths annually. Existing treatments have developed little in the past 50 years, and suffer from toxicity, poor efficacy and resistance; the goal of this project is to develop lead drugs that will be suitable for entry into pre-clinical trials.
Glycolysis in axenically cultured T. cruzi, representing the intracellular pathogenic stage, is also essential for these parasites. {Engel, 1987} This project aims to discover and optimize selective inhibitors of the glycolytic enzyme pyruvate kinase (PYK) from Trypanosoma brucei, the parasite that causes sleeping sickness. […] Trypanosomatid PYKs show significant differences from their human counterparts including only 47-50% sequence identity and different allosteric and activation properties.{Callens, 1992} To this end, a qHTS was done against the MLSMR to discover inhibitors.
NIH Molecular Libraries Probe Production Network [MLPCN]
NIH Chemical Genomics Center [NCGC]
PI Name: Malcolm Walkinshaw, University of Edinburgh
2 uL of TbPYK/substrate buffer (columns 1-3, 5-48) are dispensed into Greiner white solid bottom 1536-well assay plates; column 4 receives only TEA buffer as 0x TbPYK controls. Compounds are then transferred via Kalypsys pin tool equipped with 1536-pin array (10 nL slotted pins, V&P Scientific, San Diego, CA). Following addition of compound, 2 uL of ADP (130 uM final concentration, all columns) is added to initiate the reaction. The plates are then incubated at room temperature for 45 minutes. Kinase-Glo Plus reagent is added (3 uL) and plates incubated for 10 minutes, before being transferred to a ViewLux high-throughput CCD imager (PerkinElmer) wherein single end-point measurements of luminescence are acquired using a clear filter. All reagents are diluted in an assay buffer consisting of 50 mM TEA (pH 7.2), 100 mM KCl, 10 mM MgCl2, 0.05% BSA and 0.01% Tween-20.
All screening operations will be performed on a fully integrated robotic system (Kalypsys, San Diego, CA) containing one RX-130 and two RX-90 anthropomorphic robotic arms (Staeubli, Duncan, SC). Library plates will be screened starting from the lowest and proceeding to the highest concentration. Vehicle-only plates, with DMSO being pin-transferred to columns 5-48, will be inserted uniformly at the beginning and the end of each library in order to monitor and record any shifts in the background, which can be affected by reagent dispensers or loss in enzyme activity over time. Screening data will be corrected, normalized, and concentration-effect relationships will be derived by using publicly-available curve fitting algorithms developed in-house (http://ncgc.nih.gov/pub/openhts).
For orientation: In qHTS, concentration-response curves come from the screen itself.
Consider `CCOc1ccc(N(Cc2ccccc2)C(=O)c2nc(S(C)(=O)=O)ncc2Cl)cc1`, for which the “activity, negative = inhibition” value was -5.03%.

Consider `COc1ccc(-n2c(C)csc2=S)cc1`, for which the “activity, negative = inhibition” value was -1.59%.

In the case of `COc1ccc(-c2cn(-c3ccc(C)cc3)c(=O)n2CC(=O)Nc2ccc(OC)c(OC)c2)cc1`, the “activity, negative = inhibition” value is 8.82%.

On to `NNc1nnc(NN)c2ccccc12`, for which the “activity, negative = inhibition” value is -2.4%.

Take `COc1ccc(Cl)cc1NC(=O)CCn1c(=O)c2cccn2c2ccccc21`: the “activity, negative = inhibition” value is -6.83%.

As for `COc1ccc(S(=O)(=O)NCC(c2ccc(N(C)C)cc2)N2CCCC2)cc1` (stereo unspecified), the “activity, negative = inhibition” value is -3.6%.

With `COc1ccc(-c2nc3cnc(Oc4ccccc4)nc3n(Cc3cccs3)c2=O)cc1`, the “activity, negative = inhibition” value was 1.2%.

Turning to `COc1cc(C[C@H]2NCCc3cc(O)c(O)cc32)cc(OC)c1OC`, the Potency result is “inactive”.

Turning to `C[N+](C)(CCOc1ccccc1)Cc1cccs1` (tested in a mixture with another compound), the “activity, negative = inhibition” value is 3.32%.

Regarding `Cc1cccc([C@H](C)c2cnc[nH]2)c1C`, the “activity, negative = inhibition” value is 0%.

In the case of `CCC1(c2ccccc2)C(=O)NC(=O)N(C)C1=O` (stereo unspecified), the “activity, negative = inhibition” value is 5.1%.

`COC(=O)N1CCC[C@@]2(CCN(C(=O)NC(C)C)C2)C1`: the “activity, negative = inhibition” value was -9.35%.

With `O=C1NC(=O)N(c2ccccc2)C(=O)/C1=C/c1ccc([N+](=O)[O-])s1`, the Potency is 17.8 µM (active).

Consider `CCOC(=O)c1ccc(NC2=CC(c3ccc(OCC)cc3)N(c3ccc(C(=O)OCC)cc3)C2=O)cc1` (stereo unspecified), for which the “activity, negative = inhibition” value was 1.45%.

With `Cc1cn([C@H]2CC(F)[C@@H](CO)O2)c(=O)[nH]c1=O` (stereo partly specified), the “activity, negative = inhibition” value is 5.23%.

With `Oc1ccc(Cl)c2c1CCC2`, the “activity, negative = inhibition” value is -1.73%.

With `O=C(c1cnccn1)N1CCC[C@@]2(CCN(Cc3ccncc3)C2)C1`, the “activity, negative = inhibition” value is -5.03%.

Regarding `O=C(Nc1cccc(F)c1)N1CC2(CCN(C(=O)c3csnn3)CC2)C1`, the “activity, negative = inhibition” value is 0.268%.

For the compound `CCOC(=O)C1CCCN(S(=O)(=O)c2cc(-c3cc(C)no3)ccc2OC)C1` (stereo unspecified), the “activity, negative = inhibition” value was 2.51%.

On to `C=C1C(=CC=C2CCC[C@@]3(C)[C@@H]2CC[C@H]3[C@H](C)CCCC(C)C)C[C@@H](O)C[C@@H]1O`, for which the “activity, negative = inhibition” value was -17.6%.

`CCCC[C@H]1C(=O)N(c2ccccc2)N(c2ccc(O)cc2)C1=O`: the “activity, negative = inhibition” value is -5.82% [at 33.2 µM].

Consider `COc1ccccc1OCCCn1c(-c2ccc(Cl)cc2)nc2ccccc2c1=O`, for which the “activity, negative = inhibition” value is -7.86%.

`CCC[C@H]1C(=O)N2C(N(C)C)=Nc3ccc(C)cc3N2C1=O`: the “activity, negative = inhibition” value is 0.389% [at 33.2 µM].

`CCOc1ccc(NC(=O)CC2C(=O)N(c3cccc(OC)c3)C(=O)N2C2CCCCC2)cc1` (stereo unspecified): the “activity, negative = inhibition” value was 3.35%.

Regarding `O=C(c1ccco1)N1CCC2(CC1)CCN(c1ncccn1)CC2`, the “activity, negative = inhibition” value is 5.21%.

Regarding `c1csc(CN2CC3(CCNCC3)C2)n1`, the “activity, negative = inhibition” value is 2.23%.

Regarding `c1ccc(CN2CC[C@@]3(CCCNC3)C2)cc1`, the “activity, negative = inhibition” value was 1.4%.

`CC(=O)N1CCC2(CC1)CCN(c1ccncc1)CC2`: the “activity, negative = inhibition” value was -7.23%.

Regarding `CO[C@H]1C[C@@H](O[C@@H]2[C@@H](C)O[C@@H](O[C@@H]3/C(C)=C/CC4C[C@@H](C[C@]5(C=C[C@@H](C)[C@H](C6CCCCC6)O5)O4)OC(=O)[C@@H]4C=C(C)[C@@H](O)[C@H]5OC/C(=C\C=C\[C@@H]3C)[C@]54O)C[C@H]2OC)O[C@@H](C)[C@@H]1O`, the “activity, negative = inhibition” value is 19.1%.

In the case of `O=C(c1cc(C(F)(F)F)cc(C(F)(F)F)c1)N1CCC2(CC1)CN(c1ccncc1)C2`, the “activity, negative = inhibition” value is 0.607%.

For `Cc1nnc(SCC(=O)NNC(=O)c2ccc(Cl)cc2)n1CC1CCCO1` (stereo unspecified), the “activity, negative = inhibition” value was -19.4%.

For the compound `COc1ccc(-n2c(=O)c(-c3cn(C)c4ccccc34)nc3cnc(OC)nc32)cc1`, the “activity, negative = inhibition” value is 6.7%.

With `N#Cc1ccc(CN2CCCC3(CCN(C(=O)c4ccco4)CC3)C2)cc1`, the “activity, negative = inhibition” value was 5.2%.

`O=P1(N(CCCl)CCCl)NC(OO)CCO1` (stereo unspecified): the “activity, negative = inhibition” value is 2.01%.

For `CCOc1cc(C)ccc1OCc1nnc(SCC(=O)Nc2cccc(C(=O)O)c2)n1-c1ccccc1`, the “activity, negative = inhibition” value is -8.24%.

For the compound `Cc1ccnc(SC2CC(=O)N(c3ccccc3)C2=O)n1` (stereo unspecified), the “activity, negative = inhibition” value was -4.81%.

Take `Cc1nnc(C(=O)NC(C)(C)c2nc(C(=O)NCc3ccc(F)cc3)c(O)c(=O)n2C)o1`: the “activity, negative = inhibition” value was -4.15%.

Turning to `Cc1ccc(NC(=O)Cn2sc3ccccc3c2=O)cc1`, the Potency is 7.94 µM (active).

For `CC(=O)NC(=O)c1ccccc1O`, the “activity, negative = inhibition” value is -5.98%.

With `O=C(c1cccc(F)c1)N1CCC2(CCCN(Cc3ccncc3)C2)CC1`, the “activity, negative = inhibition” value was -5.59%.

On to `C=C1C(=CC=C2CCC[C@]3(C)[C@@H]([C@H](C)C=C[C@H](C)C(C)C)CC[C@@H]23)C[C@@H](O)C[C@@H]1O`, for which the “activity, negative = inhibition” value is -15.1%.

Take `O=C(Nc1cccc(F)c1)N1CC2(CCN(C(=O)c3cnccn3)CC2)C1`: the “activity, negative = inhibition” value was -8.59%.

Turning to `O=C(c1cc(C(F)(F)F)cc(C(F)(F)F)c1)N1CCC2(CCCN(c3ccccn3)C2)CC1`, the “activity, negative = inhibition” value is 4.85%.

As to `Cn1c(=O)c(-c2ccccc2)nc2cnc(N3CCNCC3)nc21`, the “activity, negative = inhibition” value was 0%.

Regarding `CS(=O)(=O)N1CCC2(CC1)CN(Cc1cc(C(F)(F)F)cc(C(F)(F)F)c1)C2`, the “activity, negative = inhibition” value is 7.42%.

With `CNC(C)[C@@H](O)c1ccccc1` (stereo partly specified), the “activity, negative = inhibition” value was 2.95%.
